# Several values for one entry are separate records, joined by “and”; a condition that tells them apart may be missing. Equal entries are not always repeated. Among all 410,000 compounds or so, about 7,200 (1.8%) were called active. Inconclusive results (about 7%) are left out. The sample as a whole holds a higher share of actives than the screen did. Unmarked numbers belong to inactive results. Calls come from the whole dose curve; as a rule, active = well fitted activation curve with a large enough effect; inconclusive = small, poorly fitted or top-dose-only effect, or another doubt; inactive = no such curve, though single readings can be large or run the other way.
# Assay: qHTS of TDP-43 Inhibitors; note: nearly all actives have a fitted effect of over 50% in size; for growth rescue (activation): % of control where 0% means no effect
# Settings: TDP-43 expressing yeast growth rescue, BacTiter-Glo, 24 h; series mostly up to 46.1 µM; growth rescue (activation): at the top concentration
# Outline: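 Yeast expressing TDP-43 (pregrown in raffinose, seeded at OD600=0.02 in galactose medium) exposed to compounds 24 hr at 30 deg C. Growth read by BacTiter-Glo luminescence; rescue of toxicity appears as increased signal.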
# Potency is the fitted concentration of half-maximal effect.
SMILES,growth rescue (activation),Potency
CC1Cc2ccccc2N1C(=O)CSc1nc2ccccc2o1 (centres undefined),,12.6 µM (active)
O=C(Nc1cccc2ccccc12)NC1CC1,4.47%,
Cc1cccc(OCCSc2nc3ccccc3n2CC(=O)N2CCCCC2)c1C,,35.5 µM (active)
Cc1cccc(Cn2c(=O)n(CCC(=O)NCCc3ccc(Cl)cc3)c(=O)c3sccc32)c1,-5.44%,
Nc1[nH]c(C(=O)c2ccccc2)c(-c2ccncc2)c1C(=O)NCc1cccc2ccccc12,12.8%,
CCCCS(=O)(=O)c1oc(-c2cccs2)nc1S(=O)(=O)c1ccccc1,9.11%,
COc1ccc(NC(=O)N2CCCC(c3nc(-c4ccc(F)cc4)no3)C2)cc1 (centres undefined),-8.68%,
CC(Cc1cccs1)NC(=O)c1cccc(Cl)c1 (centres undefined),-15.2% [at 0.397 µM],
COc1ccc2ncc3c(-c4ccc(C)c(C)c4)nn(CC(=O)NC4CCCC4)c3c2c1,16.1%,
CNC(=O)c1ccc(-c2nc(CN3CCc4ccccc43)c(C)o2)cc1,,10 µM (active)
O=[N+]([O-])c1ccc2oc(-c3cccc(O)c3)nc2c1,,7.94 µM (active)
CCOC(=O)c1cccc(NS(=O)(=O)c2cc(-c3cnc(C)o3)ccc2OC)c1,22.8%,
CS(=O)(=O)N(CC(O)Cn1c2ccccc2c2ccccc21)c1cccc2ccccc12 (centres undefined),-13.6%,
CCc1nc2nc(C)cc(Nc3ccc(F)c(Cl)c3)n2n1,24.6%,
O=C(CSc1nccn1Cc1ccc(Cl)cc1)NCc1ccccc1,9.99% [at 9.22 µM],
CCOC(=O)Cc1csc(SCC(=O)Nc2ccc(C)cc2F)n1,14.9%,
O=C1OC(C(=O)Nc2cccc(Br)c2)Cc2ccccc21 (centres undefined),6.1%,
O=C(CSc1nc(Nc2ccc(F)c(F)c2)c2ccccc2n1)c1ccc(Cl)cc1,14.9%,
C=Cc1ccc(Cn2c(C(=O)O)c(CNC3CCCC3)c3ccc(C)cc32)cc1,19.4%,
COc1ccccc1-c1cc2nc(C)c(CCC(=O)O)c(C)n2n1,12.8%,
COc1ccc(OCCCn2c(C3CC(=O)N(c4ccc(F)cc4)C3)nc3ccccc32)cc1 (centres undefined),28.2%,
CCC(C(=O)Nc1cc(OC)ccc1OC)n1c(=O)c(C(F)(F)F)nc2ccccc21 (centres undefined),3.29%,
C/C(=N\N)c1c(-c2ccccc2)c2cc(Br)ccc2[nH]c1=O,-15.3%,
Cc1cccc(NC(=O)CN(c2ccc(C(C)C)cc2)S(=O)(=O)c2c(C)nn(C)c2C)c1C,9.66%,
CCc1cccc(C)c1NS(=O)(=O)c1ccc(-c2cc(C)no2)s1,6.01%,

SMILES,growth rescue (activation),Potency
CN(C)c1ccc(-c2nnc(-c3cccnc3)o2)cc1,,10 µM (active)
O=C(Oc1ccc(Br)cc1C(=S)N1CCOCC1)c1cccc([N+](=O)[O-])c1,11%,
Cc1ccc(-c2nc3c(Cl)cc(C(F)(F)F)cn3c2Cc2cccc(Cl)c2)cc1,28.6%,
COc1cccc(C(=O)c2sc3nc(-c4ccccc4)cc(C(F)(F)F)c3c2N)c1,19%,
COc1ccc(N2CCN(Cc3nc4c(c(=O)[nH]c(=O)n4C)n3Cc3ccc(Cl)cc3)CC2)cc1,-19.3%,
CCNc1nc(-c2cc3ccccc3o2)cs1,,14.1 µM (active)
CC(=O)c1ccc(NC(=O)CCc2nc(-c3ccc(C)cc3)no2)cc1,14.4%,
Cc1ccc(Cl)cc1N(C)C(=O)C1CCCN(c2ncnc3onc(-c4ccc(F)cc4)c23)C1 (centres undefined),,35.5 µM (active)
Cn1c(=O)c([N+](=O)[O-])c(Oc2ccccc2)c2ccccc21,17.6%,
COc1cccc(C(=O)Oc2cc(C)[nH]c(=O)c2[N+](=O)[O-])c1,-7.6%,
Cc1ccc(NC(=O)COc2ccc(-n3ccnc3)cc2)cc1Cl,-4.75%,
CC(C)C1CC2=C(C(=O)OC(C)(C)O2)C(c2ccc(F)cc2)O1 (centres undefined),19%,
Cc1ccc(-c2nn3c(=O)cc(CN4CCN(S(=O)(=O)c5ccc(Cl)cc5)CC4)nc3s2)cc1,9.9%,
O=C(NCCc1ccc(Cl)cc1)c1ccc2nc(CCc3ccccc3)oc2c1,11.6%,
CCc1ccc(S(=O)(=O)c2nnn3c2nc(NCc2ccccc2OC)c2cc(Cl)ccc23)cc1,1.16%,
CCCc1c(-c2ccccc2F)ncn1Cc1ccccc1OC,15.3%,
CC(NC(=O)c1cc2c(=O)n3ccccc3nc2n(C(C)C)c1=N)c1ccccc1 (centres undefined),9.02%,
COC(=O)C1=CN(c2c(C)cc(C)cc2C)C(N)=C(C#N)C1c1cccc(F)c1 (centres undefined),,22.4 µM (active)
CCc1nn(CCCC(=O)NCc2ccccc2OC)c(=O)c2cc3occc3n12,0%,
Cc1cc2c(cc3c(SCc4cccc(Cl)c4)nnc(C)n32)o1,,20 µM (active)
CC(C)c1ccc(Nc2nnc(SCC(=O)c3nnc(-c4ccccc4)o3)s2)cc1,,20 µM (active)
Cc1cccc2cc3c(N)c(C(=O)N4CCCc5ccccc54)sc3nc12,,15.8 µM (active)
CCc1ccc(Nc2nn3c(=O)c4cc5c(cc4nc3s2)OCO5)cc1,6.61%,
Cc1ccc(C(=O)OCC(=O)NC2CCCCCCC2)cc1C,17.2%,
O=C(Nc1cccc(NC(=O)c2ccco2)c1)c1cnccn1,,12.6 µM (active)

SMILES,growth rescue (activation),Potency
CCN(CC)CCNc1ncnc2c1cnn2-c1cc(Cl)ccc1C,-4.42%,
CCn1c(CNS(=O)(=O)c2ccc(Cl)cc2)n[nH]c1=S,-8.25%,
CCN1CCN(c2ncnc3c2cnn3-c2ccc(C)c(C)c2)CC1,-11.6%,
CCn1c(=S)[nH]c2sc3c(c2c1=O)CCCCC3,7.77%,
Cc1cc(Br)cn2c(Cc3cccc(F)c3)c(-c3cccc(Br)c3)nc12,0%,
O=C(CSc1ccc2nnc(-c3ccccc3)n2n1)N1CCCc2ccccc21,7.54%,
Cc1cccc(-n2ncc(C(=O)N3CCC(C)CC3)c2C2CCN(C(=O)OC(C)(C)C)CC2)c1,-10.8%,
COc1ccc([C@H]2CC(=O)C=C(c3ccc(OC(F)(F)F)cc3)C2)cc1OC,,14.1 µM (active)
O=C(N/N=C\C1CC=CCC1)c1ccc(Br)o1 (centres undefined),11.6%,
CC(C)NS(=O)(=O)c1ccc(NC(=O)C2CCCCC2)cc1,-2.1%,
COc1ccc(NC(=O)C(c2ccncc2)n2c(=O)c(-c3cc4ccccc4[nH]3)nc3ccccc32)cc1 (centres undefined),,17.8 µM (active)
CCNC(=O)N1CCN(S(=O)(=O)c2ccc3c(c2)OCCCO3)CC1,17.1%,
CCc1cccc(C)c1Nc1c(-c2ccc(N(C)C)cc2)nc2ncccn12,-4.39%,
CCOc1ccc(Nc2ncnc3scc(-c4ccc(OC)cc4)c23)cc1,-16.3%,
COc1cc(/C(=C/c2ccccc2)c2ccccc2)c2c(c1)oc1ccccc12,-12.2%,
Cc1nc2ccccc2nc(=O)c1NNc1ccc([N+](=O)[O-])cc1,12.8% [at 9.22 µM],
Cc1c(Cl)cccc1NC(=O)C1CCCN(C(=O)c2cnn(-c3ccccc3)c2-n2cccc2)C1 (centres undefined),0.375%,
Cc1ccc(F)cc1NC(=O)CCSc1nc(-c2ccco2)cc(C(F)(F)F)n1,0%,
O=C(OCC(=O)N1CCOCC1)c1ccc2ccccc2c1,17.2%,
Cc1ccccc1-n1c(=O)c2ccccc2n(Cc2ccc(F)cc2)c1=O,0%,
COCCCNC(=O)c1c(NC(=O)c2cc(=O)c3cc(C)c(C)cc3o2)sc2c1CCCC2,-1.04%,
COc1cc(C(=O)NCCS(=O)(=O)N2CCN(c3ccccc3)CC2)cc(OC)c1OC,22.3%,
O=C(c1ccc(Cl)cc1)n1nc(-c2cccnc2)nc1NCc1ccc(F)cc1,14%,
Cn1c(=O)c2c(n3c4ccccc4nc13)NC(=O)CC2c1cccc(Cl)c1 (centres undefined),-15.9%,
COC(=O)N/N=C/c1ccc(-c2ccc(Cl)c(Cl)c2)o1,,12.6 µM (active)

SMILES,growth rescue (activation),Potency
CCCCn1c(=S)[nH]c2ncccc2c1=O,23.4%,
COc1ccc(-c2cc(C(F)(F)F)n3nc(-c4ccccc4)cc3n2)cc1OC,0%,
CCOC(=O)C1=C(c2ccccc2)Nc2ncnn2C1c1ccc(Cl)cc1 (centres undefined),-5.42%,
O=C(CCSc1ccccc1)NCCSc1ccccn1,0%,
COc1ccc(-c2nc3ccc(Br)cn3c2Cc2ccc(C)cc2)cc1OC,,15.8 µM (active)
CCNC(=O)Cn1nc(C)n2c(cc3c(OC)cccc32)c1=O,18.2%,
Cc1ccc(-c2ccc(CN3C(C(C)C)C(=O)N(Cc4cn(CCC5OCCO5)nn4)CCS3(=O)=O)cc2)cc1 (centres undefined),,31.6 µM (active)
Brc1ccc(C2=CC(c3ccco3)n3ncnc3N2)cc1 (centres undefined),,12.6 µM (active)
CCCCC(=O)Nc1ccccc1N1CCN(c2ccc(F)cc2)CC1,,22.4 µM (active)
CCN(CCn1cccn1)Cc1cn[nH]c1-c1ccc(OC)cc1F,3.87%,
COc1ccc(-c2nnc(SCC(=O)Nc3ccc(C(C)C)cc3)nc2-c2ccc(OC)c(OC)c2)cc1OC,0%,
Cc1ccc(CN2C(=O)SC(Nc3ccccc3)C2=O)cc1 (centres undefined),12.3%,
CCn1cc(C(=O)N2CCN(c3cc(Cl)ccc3C)CC2)c(=O)c2cc(S(=O)(=O)N3CCCC3)ccc21,15.1%,
Cc1ccc(C(=O)COC(=O)C(Cc2c[nH]c3ccccc23)NC(=O)c2ccc(Br)cc2)cc1 (centres undefined),-2.77%,
Cc1cccc(C)c1NC(=O)CNC(=O)c1c(C)nn(-c2ccccc2)c1C,21.2%,
Cc1ccc(-c2nc(Cn3c(=O)cc(-c4ccccc4)c4c(C)nn(C)c43)c(C)o2)cc1,11.8%,
Cc1c(NC(=O)c2cc(=O)c3ccccc3o2)c(=O)n(-c2ccccc2)n1C,22.7%,
CCOC(=O)c1ccc(-n2c(CCC(=O)O)ccc2-c2ccccc2)cc1,,25.1 µM (active) and 35.5 µM (active)
Cc1cc(Br)cn2c(Cc3ccccc3C(F)(F)F)c(C3CCCCC3)nc12,-0.49%,
CCC(=O)N1CCc2cc(S(=O)(=O)NC(CC(C)C)C(=O)NCCc3cccc(C)c3)ccc21 (centres undefined),12.7%,
Cc1ccc2nc(SCC(=O)Nc3cccc4ccccc34)nc(=O)n2c1,2.84%,
CCCCN(C)CCCNC(=O)CN1N=C(c2ccc(OC)cc2)CCC1=O,-1.21%,
CCn1nccc1C(=O)Nc1ccc(S(=O)(=O)NC23CC4CC(CC(C4)C2)C3)cc1,-9.71%,
CC(Cc1cccs1)N(Cc1ccc(Cl)cc1)C(=O)c1ccncc1 (centres undefined),,35.5 µM (active)

# Source: PubChem BioAssay AID652104 (National Center for Advancing Translational Sciences (NCATS), 2013)
